Laboratory results taken from PubChem BioAssay.
Measured potencies and affinities stand elsewhere. Results filed as inconclusive are left out.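 Rule for the calls: active = falling signal with fitted half-maximal potency no higher than twice the top valid tested dose; inconclusive = poor fit quality, or flat fit spanning -70% to -30%; inactive = potency over limit, rising signal, or flat fit inside 30%.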

Test: Cryptococcus neoformans growth inhibition, dose response, Alamar Blue, cherry-picks (AID 686998)
Conditions: 24 h; series mostly up to 35 µM; activity change, negative = inhibition: at the top concentration

Activity change, negative = inhibition, inactive:
Cc1ccc(S(=O)(=O)N(C)C[C@@H]2Oc3ccc(NS(=O)(=O)c4ccc(Cl)cc4)cc3CC(=O)N([C@@H](C)CO)C[C@@H]2C)cc1 -7.56%
C[C@H](O)C#Cc1cnc2c(c1)C(=O)N([C@@H](C)CO)C[C@@H](C)[C@@H](CN(C)C(=O)Cc1ccncc1)O2 33.1%
COc1ccc(-n2ncc3c(SCC(=O)N4CCN(c5ccccc5OC)CC4)ncnc32)cc1 -38.4%
CC(=O)N1[C@@H]2CN(S(=O)(=O)c3ccccc3F)c3ccccc3[C@@H]2[C@@H]1CO 14%
COCC(=O)NC[C@H]1N[C@H](CO)[C@@H]1c1ccc(C2=CCCC2)cc1 -8.65%
CCC(C)(NC=O)C(=O)Nc1c(C)cccc1C (stereo not drawn) -41.4%
CO[C@@H]1CN(C)C(=O)c2ccc(NC(=O)NC(C)C)cc2OC[C@H](C)NC[C@@H]1C 0.159%
CNC(=O)C[C@@H]1CC[C@@H]2[C@H](COC[C@@H](O)CN2C(=O)Nc2ccc3c(c2)OCO3)O1 -31.7%
CNC[C@@H]1OCCCC[C@H](C)Oc2ccc(NC(=O)c3ccccc3)cc2C(=O)N([C@@H](C)CO)C[C@@H]1C 32.9%
COc1cccc(-c2cn(CC[C@@H]3CC[C@H](NC(C)=O)[C@@H](CO)O3)nn2)c1 -28.5%
O=C(C[C@@H]1CC[C@@H]2[C@H](COC[C@H](O)CN2Cc2cccc(C(F)(F)F)c2)O1)NCc1ccc(Cl)cc1 -5.56%
CO[C@H]1CN(C)C(=O)c2ccc(NC(=O)C3CC3)cc2OC[C@@H](C)N(Cc2ccc(F)cc2)C[C@@H]1C 20.2%
C[C@@H]1CN([C@H](C)CO)C(=O)c2cc(NC(=O)CCC(F)(F)F)ccc2O[C@@H](C)CCCCO[C@@H]1CN(C)C(=O)c1ccncc1 -24.9%
